# Calls of active or inactive are those of the source.
# Columns and labels:
# [1] = optical density shifts of acrAB sulA E. coli – strain DRC41, OD650, 48 h, E. coli filamentation inducer project, primary screen (AID 1152); settings: higher = more signal, called active from +8 up or from −8 down;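 note: E. coli MC1000 strain DRC41 lacking acrAB efflux pump and sulA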
# [2] = probe aLefty1 binding on compound microarray – biochemical, small-molecule microarray, 635/667 nm fluorescence, primary screen (AID 1153); settings: higher = more signal;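 note: score merges spot fluorescence with signal-to-noise ratio from the scanned slide images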
# [3] = plasmodial surface anion channel blockers, osmotic lysis – cell-based, P. falciparum Indochina, OD700, 1 h, primary screen (AID 1154); settings: P. falciparum Indochina infected RBC osmotic lysis, higher = more signal, called active from +8 up or from −8 down
# [4] = plasmodial surface anion channel blockers, osmotic lysis – cell-based, P. falciparum Indochina, OD700, 2 h, primary screen (AID 1155);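 note: lysis reports solute entry through the parasite surface anion channel PSAC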; settings: P. falciparum Indochina infected erythrocytes, higher = more signal, called active from +8 up or from −8 down
# [5] = changes in parasitized red cell lysis, either direction – P. falciparum Indochina, OD700, 3 h, PSAC antagonist project, primary screen (AID 1156); settings: P. falciparum-infected erythrocytes, osmotic lysis, higher = more signal, called active from +8 up or from −8 down
# [6] = plasmodial surface anion channel blockers, osmotic lysis – cell-based, P. falciparum Indochina, OD700, 18 h, primary screen (AID 1157); settings: P. falciparum Indochina infected erythrocytes, osmotic lysis OD700, 18 h; higher = more signal, called active from +8 up or from −8 down
# [7] = S6 kinase pathway phospho-S6 level changes – cell-based, A549, cytoblot, luminescence, serum-stimulated, primary screen (AID 1158); settings: 5 h, higher = more signal;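 note: serum-stimulated A549 lung adenocarcinoma cells; signal is phosphorylated S6 detected by cytoblot immunostaining with HRP secondary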
# [8] = biological target: NADPH oxidase 2 (Homo sapiens) (UniProt P04839); assay: compounds shifting NOX2 Amplex Red fluorescence – cell-based, HEK293-NOX2, PMA-stimulated, NOX inhibitor project, primary screen (AID 1159); settings: 45 min, higher = more signal, called active from +8 up or from −8 down; note: test concentration not given here
# [9] = biological target: NADPH oxidase 4 (Homo sapiens) (UniProt Q9NPH5); assay: compounds shifting NOX4 Amplex Red fluorescence – cell-based, HEK293-NOX4, tetracycline-induced, NOX inhibitor project, primary screen (AID 1160); settings: HEK293-NOX4, Amplex Red H2O2 fluorescence, 45 min; higher = more signal, called active from +8 up or from −8 down
# [10] = biological target: NADPH oxidase 5 (Homo sapiens) (UniProt Q96PH1); assay: compounds shifting NOX5 Amplex Red fluorescence – cell-based, HEK293-NOX5, NOX inhibitor project, primary screen (AID 1161); settings: HEK293-NOX5, ionomycin, 45 min, higher = more signal
# [11] = compound effects on lung adenocarcinoma cell viability – A549, calcein-AM fluorescence, 48 h, basal, profiling panel (AID 1162); settings: higher = more signal; note: test concentration not given here
# [12] = compound effects on differentiated 3T3-L1 adipocyte viability – cell-based, 3T3-L1 adipocytes, calcein-AM fluorescence, 48 h, basal, profiling panel (AID 1163); settings: 3T3-L1 adipocytes viability, higher = more signal; note: test concentration not given here
# [13] = compound effects on hepatocellular carcinoma cell viability – HepG2, calcein-AM fluorescence, 48 h, basal, profiling panel (AID 1164); settings: higher = more signal; note: test concentration not given here
# [14] = compound effects on multiple myeloma cell viability – MM1S, calcein-AM fluorescence, 48 h, basal, profiling panel (AID 1165); settings: higher = more signal;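 note: viability of MM1S multiple myeloma cells under basal unstimulated conditions; test concentration not given here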
# [15] = calcein-AM signal in unstimulated myeloma cells – cell-based, calcein-AM fluorescence, 48 h, PK04 Diversity Set, profiling panel (AID 1166); settings: RPMI8226 myeloma viability, higher = more signal;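 note: cells grown under basal conditions without added stimulus; test concentration not given here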
# [16] = JC-1 mitochondrial signal, unstimulated HepG2 cells – cell-based, JC-1 fluorescence, 24 h, 100 nL compound, profiling panel (AID 1167); settings: HepG2 mitochondrial potential, higher = more signal; note: test concentration not given here
# [17] = JC-1 mitochondrial signal, unstimulated adipocytes – cell-based, JC-1 fluorescence, 3T3-L1 adipocytes, 24 h, 100 nL compound, profiling panel (AID 1168); settings: JC-1 mitochondrial fluorescence, higher = more signal, called active from +8 up or from −8 down; note: test concentration not given here
# [18] = JC-1 mitochondrial signal, unstimulated myeloma cells – cell-based, JC-1 fluorescence, RPMI8226, 24 h, 100 nL compound, profiling panel (AID 1169); settings: JC-1 mitochondrial potential fluorescence, higher = more signal; note: test concentration not given here
# [19] = JC-1 mitochondrial signal, unstimulated MM1S myeloma – cell-based, JC-1 fluorescence, 24 h, 100 nL compound, profiling panel (AID 1170); settings: MM1S mitochondrial potential, higher = more signal; note: test concentration not given here
# [20] = resazurin metabolic signal in A549 cells – cell-based, resazurin fluorescence, 24 h, PK04 Diversity Set, profiling panel (AID 1171); settings: A549 viability, higher = more signal, called active from +8 up or from −8 down; note: test concentration not given here
# NADPH oxidase 5 (Homo sapiens), sequence (Q96PH1 whole entry, looked up): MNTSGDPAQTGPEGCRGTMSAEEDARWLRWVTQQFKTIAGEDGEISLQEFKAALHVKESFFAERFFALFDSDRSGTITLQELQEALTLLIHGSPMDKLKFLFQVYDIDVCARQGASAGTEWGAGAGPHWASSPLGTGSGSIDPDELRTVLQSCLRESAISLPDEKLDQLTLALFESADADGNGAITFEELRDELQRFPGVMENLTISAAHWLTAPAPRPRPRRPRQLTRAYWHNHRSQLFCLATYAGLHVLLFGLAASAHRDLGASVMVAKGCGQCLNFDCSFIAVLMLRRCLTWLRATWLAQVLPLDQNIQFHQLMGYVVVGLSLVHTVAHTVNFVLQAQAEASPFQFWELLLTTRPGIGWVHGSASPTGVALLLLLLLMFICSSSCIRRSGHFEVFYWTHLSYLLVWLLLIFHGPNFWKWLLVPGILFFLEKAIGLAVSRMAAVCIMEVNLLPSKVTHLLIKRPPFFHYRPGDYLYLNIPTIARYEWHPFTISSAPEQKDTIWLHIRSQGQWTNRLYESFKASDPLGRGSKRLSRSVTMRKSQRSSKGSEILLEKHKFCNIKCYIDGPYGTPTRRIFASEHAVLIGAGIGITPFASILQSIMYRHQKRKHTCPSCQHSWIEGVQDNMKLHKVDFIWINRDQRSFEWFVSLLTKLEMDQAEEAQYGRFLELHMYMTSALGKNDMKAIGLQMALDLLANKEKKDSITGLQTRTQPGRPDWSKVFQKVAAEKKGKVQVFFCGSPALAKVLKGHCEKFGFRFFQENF
# NADPH oxidase 4 (Homo sapiens), sequence (Q9NPH5 whole entry, looked up): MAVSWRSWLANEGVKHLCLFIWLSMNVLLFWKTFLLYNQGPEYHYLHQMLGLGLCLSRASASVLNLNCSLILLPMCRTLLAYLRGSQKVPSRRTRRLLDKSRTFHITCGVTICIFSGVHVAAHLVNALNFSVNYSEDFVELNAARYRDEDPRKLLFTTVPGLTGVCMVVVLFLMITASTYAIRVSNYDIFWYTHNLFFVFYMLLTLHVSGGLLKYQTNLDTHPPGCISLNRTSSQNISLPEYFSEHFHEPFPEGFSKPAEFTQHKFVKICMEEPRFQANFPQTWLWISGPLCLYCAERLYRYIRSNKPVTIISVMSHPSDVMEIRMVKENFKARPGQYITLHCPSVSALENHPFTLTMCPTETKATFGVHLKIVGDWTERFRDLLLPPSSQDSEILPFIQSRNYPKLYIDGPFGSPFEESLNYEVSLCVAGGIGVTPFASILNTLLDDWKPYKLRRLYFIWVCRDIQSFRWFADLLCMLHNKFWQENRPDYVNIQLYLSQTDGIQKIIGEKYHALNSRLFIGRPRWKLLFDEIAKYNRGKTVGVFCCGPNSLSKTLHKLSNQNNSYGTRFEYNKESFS
# NADPH oxidase 2 (Homo sapiens), sequence (P04839 whole entry, looked up): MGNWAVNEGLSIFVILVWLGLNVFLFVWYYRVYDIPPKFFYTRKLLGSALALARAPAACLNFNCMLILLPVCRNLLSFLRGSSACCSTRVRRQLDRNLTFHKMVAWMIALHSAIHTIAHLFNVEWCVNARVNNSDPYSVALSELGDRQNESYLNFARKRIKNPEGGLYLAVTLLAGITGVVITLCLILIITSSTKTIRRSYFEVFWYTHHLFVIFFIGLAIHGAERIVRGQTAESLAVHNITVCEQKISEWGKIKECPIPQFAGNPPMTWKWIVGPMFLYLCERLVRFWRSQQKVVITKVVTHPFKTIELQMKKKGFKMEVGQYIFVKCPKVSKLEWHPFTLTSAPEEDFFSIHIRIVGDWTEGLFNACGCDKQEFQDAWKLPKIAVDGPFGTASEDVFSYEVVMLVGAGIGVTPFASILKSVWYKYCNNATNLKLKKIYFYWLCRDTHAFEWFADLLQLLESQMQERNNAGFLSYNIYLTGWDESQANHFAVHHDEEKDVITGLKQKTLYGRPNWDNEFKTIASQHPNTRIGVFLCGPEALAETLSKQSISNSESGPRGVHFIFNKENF
SMILES,z-score [1],composite z-score [2],z-score [3],z-score [4],z-score [5],z-score [6],z-score [7],z-score [8],z-score [9],z-score [10],z-score [11],z-score [12],z-score [13],z-score [14],z-score [15],z-score [16],z-score [17],z-score [18],z-score [19],z-score [20]
CC(C)[Si](C#Cc1ccc(Oc2ccccc2)cc1)(O[Si](C#Cc1ccc(Oc2ccccc2)cc1)(C(C)C)C(C)C)C(C)C,0.555 (inactive),-0.103,2.62 (inactive),1.85 (inactive),0.226 (inactive),1.39 (inactive),0.335,1.49 (inactive),1.46 (inactive),-1.34,0.271,0.587,-0.377,-1.58,-0.743,-0.683,0.733 (inactive),0.0384,-0.00729,0.162 (inactive)
Oc1ccc2cc[n+](Cc3sc4ccccc4c3Cl)cc2c1,-0.669 (inactive),0.248,1.52 (inactive),0.109 (inactive),1.52 (inactive),0.352 (inactive),0.0138,-0.121 (inactive),-1.23 (inactive),-0.1,-0.66,0.552,-0.934,0.241,-1.86,-1.4,-0.0649 (inactive),0.376,1.78,-0.655 (inactive)
C[C@H]1C2[C@H](Cc3ccccc3)NC(=O)[C@]23C(=O)N[C@H](Cc2ccccc2)C(=O)N2CCC[C@H]2C(=O)NC/C=C\C/C=C/C3[C@@H]2O[C@]12C (stereo not given in full),0.637 (inactive),-0.026,1.4 (inactive),-1.49 (inactive),-1.3 (inactive),-2.52 (inactive),0.477,0.977 (inactive),1.14 (inactive),1.73,1.4,0.993,0.445,0.0625,-0.0608,0.725,0.736 (inactive),-0.243,-0.634,0.559 (inactive)
COc1ccc(C#Cc2ccc3c(c2)[C@]2(C(=O)N3)[C@H](c3ccccc3OCCO)N3[C@H](c4ccccc4)[C@H](c4ccccc4)OC(=O)[C@H]3[C@@H]2C(=O)Nc2nc3ccccc3s2)cc1,-0.89 (inactive),1.78,1.35 (inactive),1.67 (inactive),1.46 (inactive),0.457 (inactive),-0.0333,-1.26 (inactive),-0.977 (inactive),-4.34,0.855,0.453,-0.543,-2.43,-2.65,-3.4,2.29 (inactive),-0.631,-1.28,-2.07 (inactive)
O=C1C2C=CC(C(O)Cc3ccccc3)N(n3cnnc3)C2C(=O)N1Cc1ccccc1 (stereo not given),-1.07 (inactive),0.333,1.78 (inactive),1.06 (inactive),1.04 (inactive),0.587 (inactive),-0.309,-0.112 (inactive),-1.69 (inactive),-1.36,-0.182,0.549,-0.065,-0.304,-1.11,-0.532,-0.533 (inactive),0.395,1.24,-1.29 (inactive)
COc1ccc([Si](C)(C)[C@H]2[C@H](CC(=O)N3Cc4ccccc4C[C@H]3CO)O[C@@]3(C(=O)N(Cc4cccc(N5CCC5=O)c4)c4ccccc43)[C@@H]2C)cc1,-0.372 (inactive),-0.0536,5.46 (inactive),1.63 (inactive),0.011 (inactive),1.09 (inactive),-0.0301,-1.15 (inactive),-0.95 (inactive),-1.44,0.0575,0.441,-0.616,-2.68,-3,0.419,0.465 (inactive),-1.02,-1.23,-0.919 (inactive)
C=C(/C(=C/C[C@H](OC(C)=O)c1ccccc1OCCO)c1cnc2ccccc2c1)C(C)C,-0.564 (inactive),-0.0654,9.77 (active),1.55 (inactive),1.29 (inactive),0.724 (inactive),0.193,-0.353 (inactive),-0.402 (inactive),-1.08,0.689,-0.665,0.218,-3.32,-2.23,0.469,-1.34 (inactive),0.251,-0.685,-0.0361 (inactive)
O=C1C[C@@](C(=O)NCCN2CCOCC2)(c2ccc([N+](=O)[O-])cc2)[C@@H](c2ccc(CO)cc2I)N1CC12CC3CC(CC(C3)C1)C2,-0.942 (inactive),0.344,18.9 (active),10.2 (active),0.797 (inactive),1.28 (inactive),0.238,-8.18 (active),-1.75 (inactive),1.58,-4.03,0.546,-5.11,-3.86,-4.39,-2.72,0.981 (inactive),-0.93,-2.17,-4.83 (inactive)
CO[C@H]1O[C@H](CO)[C@@H](OC(=O)Nc2cccc(F)c2)[C@H](OC(=O)Nc2ccccc2)[C@@H]1OC(=O)Nc1ccccc1,-1.17 (inactive),0.22,8.61 (active),1.93 (inactive),-0.476 (inactive),1.4 (inactive),0.646,-1.12 (inactive),-0.322 (inactive),-1.08,-1.61,0.18,-2.08,-3.43,-4.24,-0.702,-1.66 (inactive),-1.22,-1.07,-3.16 (inactive)
CCc1cccc(NC(=O)O[C@H]2[C@H](OC(=O)Nc3ccccc3-c3ccccc3)[C@@H](OC(=O)Nc3ccccc3-c3ccccc3)[C@@H](OC)O[C@@H]2CO)c1,-1.5 (inactive),0.419,3.37 (inactive),0.995 (inactive),-0.975 (inactive),1.31 (inactive),-0.84,-5.54 (inactive),-1.18 (inactive),-1.13,-4.21,0.175,-4.64,-3.46,-4.11,-1.11,1.66 (inactive),-1.1,-1.91,-6.15 (inactive)
C=CC[C@]1(C(=O)NCc2ccccc2)N=C(c2ccc(OCCCO)cc2)O[C@H]1c1ccccc1N=[N+]=[N-],0.0858 (inactive),0.222,31.8 (active),27.1 (active),3.46 (inactive),6.96 (inactive),0.0617,-1.8 (inactive),0.721 (inactive),-0.0713,-1.2,0.514,-0.0143,-1.77,-1.41,-0.456,0.474 (inactive),-0.938,0.0422,-0.888 (inactive)
COC(=O)[C@@]1(Cc2ccc(OC)cc2)[C@H]2c3cc(C(=O)N4CCCC4)n(CCN4CNCC4=O)c3C[C@H]2CN1C(=O)c1ccccc1,-0.82 (inactive),1.86,2.95 (inactive),0.0621 (inactive),0.775 (inactive),0.838 (inactive),0.287,0.468 (inactive),-2.36 (inactive),-4.44,-0.215,0.0334,-0.137,-0.105,-2.17,0.696,-0.514 (inactive),-0.429,-0.162,-0.936 (inactive)
COCCOC(=O)N1C(=O)[C@@]2(c3cc(C#CCNC(N)=O)ccc31)[C@H](C(=O)Nc1nc3ccccc3s1)[C@H]1C(=O)O[C@H](c3ccccc3)[C@H](c3ccccc3)N1[C@@H]2c1ccc(OCCO)cc1,-0.537 (inactive),0.729,2.48 (inactive),1.23 (inactive),0.0531 (inactive),0.559 (inactive),-0.0692,1.42 (inactive),1.19 (inactive),1.4,-0.649,1.2,-1.22,-2.58,-0.0496,-3.26,1 (inactive),-0.692,-1.53,0.385 (inactive)
Cc1ccc(S[C@]2(C(=O)O)CC(=O)N(C(C)C)[C@@H]2c2ccc(CO)cc2I)cc1,3.35 (inactive),0.775,14.3 (active),1.02 (inactive),0.532 (inactive),-0.263 (inactive),2.24,0.899 (inactive),-2.47 (inactive),0.852,2.14,0.827,1.65,-2.36,-0.902,0.0957,-0.386 (inactive),-0.527,-0.56,0.667 (inactive)
CC(=O)n1cc(C(O)C2C=CC3C(=O)N(c4ccccc4)C(=O)C3N2Nc2ccc([N+](=O)[O-])cc2)c2ccccc21 (stereo not given),-1.2 (inactive),0.272,17 (active),3.57 (inactive),1.13 (inactive),0.954 (inactive),-0.75,-0.808 (inactive),-2.56 (inactive),-1.91,-0.456,-0.479,-0.439,-1.53,-0.315,-1.75,-1.2 (inactive),-0.412,0.0885,-0.375 (inactive)
CCCC[C@@H]1C[C@H]1[C@@H](NC(=O)c1ccco1)c1ccccc1C(F)(F)F,-1.91 (inactive),2.47,0.233 (inactive),0.105 (inactive),-0.104 (inactive),0.471 (inactive),-0.278,-0.295 (inactive),-1.28 (inactive),-1.26,-2.09,-1.51,-0.489,-1.1,-0.484,-1.7,-1.22 (inactive),-0.583,-0.481,-0.26 (inactive)
CCCCCN1CC=CC23O[C@@H]4C=CCCOC(=O)C4[C@H]2C(=O)N(CCCCCO)[C@@H]3C1=O (stereo not given in full),1.09 (inactive),-0.0984,1.73 (inactive),1.1 (inactive),2.68 (inactive),0.575 (inactive),0.708,1.36 (inactive),0.228 (inactive),1.32,0.0264,-1.3,0.542,1.8,1.74,0.301,-0.0303 (inactive),0.159,-0.849,0.26 (inactive)
CCOC(=O)C[C@H]1[C@H](OC(=O)c2ccc(C(=O)c3ccccc3)cc2)[C@@H](NC(=O)c2ccc3ccccc3n2)c2cc(OCCCO)ccc2N1C(=O)c1ccccc1,-0.983 (inactive),-0.0683,0.839 (inactive),-0.136 (inactive),-0.883 (inactive),-0.232 (inactive),-0.322,0.34 (inactive),1.06 (inactive),1.2,-0.851,0.824,0.376,-0.67,-0.705,1.11,-0.966 (inactive),0.484,-0.318,0.154 (inactive)

# — PubChem BioAssay
